Screens from PubChem.
CYP2C9 activ: activators of human CYP2C9. P11712. recombinant CYP2C9, luciferin-H conversion, luminescence; hits give high values; factor 1 = untreated enzyme, 0 = blocked. activation factor at 5 µM. 96,000 tested, 1.4% active;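 active = activation factor of 2 or more for CYP2C9 at a 5 µM dose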
Mac1 fbg inh: blocks human CD11b/CD18 adhesion to fibrinogen | P05107+P11215 | K562 CD11b/CD18 adhesion to fibrinogen, ATPlite luminescence; Mn2+ added to activate the integrin | inhibition, % at 10 µM | 93,000 tested, 0.54% active | AID 1497;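 active = primary inhibition of 50% or more at 10 µM, then 40% or more on retest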
CD11b adhes enh: increases human CD11b/CD18 adhesion to fibrinogen | K562 CD11b/CD18 adhesion to fibrinogen, ATPlite luminescence | P05107+P11215 | activation, % at 10 µM | 93,000 tested, 0.07% active;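 active = 10 µM primary screen giving 50% or more activity, confirmed by 40% or more on retest at that dose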
CYP2C19 activ: activators of human cytochrome P450 2C19; P33261; recombinant CYP2C19, luciferin-H EGE luminescence; hits give high values; 0 = fully inhibited enzyme, 1 = untreated enzyme; activation factor at 5 µM; 96,000 tested, under 10 active;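 active = activation factor of at least 2 at 5 µM in the primary screen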
Target sequence (P33261 whole entry, looked up): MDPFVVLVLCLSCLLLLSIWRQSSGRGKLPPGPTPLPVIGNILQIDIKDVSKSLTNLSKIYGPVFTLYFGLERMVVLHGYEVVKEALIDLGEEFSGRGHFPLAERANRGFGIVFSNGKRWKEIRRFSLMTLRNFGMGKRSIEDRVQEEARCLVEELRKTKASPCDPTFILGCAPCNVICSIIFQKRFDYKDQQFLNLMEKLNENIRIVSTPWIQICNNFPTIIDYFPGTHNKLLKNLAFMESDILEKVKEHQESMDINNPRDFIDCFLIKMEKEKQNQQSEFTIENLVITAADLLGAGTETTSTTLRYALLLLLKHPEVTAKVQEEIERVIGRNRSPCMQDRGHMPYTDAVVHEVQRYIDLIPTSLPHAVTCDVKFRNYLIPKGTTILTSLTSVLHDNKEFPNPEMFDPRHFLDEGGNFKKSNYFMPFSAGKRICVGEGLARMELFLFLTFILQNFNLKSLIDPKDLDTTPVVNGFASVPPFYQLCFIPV
CYP2C19 inh: human CYP2C19 inhibition; 96,000 tested, 21% active; AID 778; P33261; CYP2C19 Supersomes, luciferin-H EGE luminescence, 30 min; inhibition, % at 5 µM;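 active = CYP2C19 inhibition above a set limit at 5 µM in the primary screen, cut at about 50% in these data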
CYP2C9 inhib: human CYP2C9 inhibition; P11712; CYP2C9 Supersomes, luciferin-H conversion, luminescence; inhibition, % at 5 µM; 96,000 tested, 20% active; AID 777;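 active = blocking of liver enzyme CYP2C9 beyond about 50% at 5 µM, limit read from the data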
Numbers stand for hits. An excerpt weighted towards active compounds, which were near 28% of everything screened.

`COc1ccc(C(=O)CSc2nnc(-c3ccc(S(=O)(=O)N4CCOCC4)cc3)o2)cc1` gave CYP2C9 activ inactive, Mac1 fbg inh inactive, CD11b adhes enh inactive, CYP2C19 activ inactive, CYP2C19 inh inactive and CYP2C9 inhib inactive.
For COc1cccc(C2CC(c3ccc(Cl)cc3)Nc3nc(N)nn32)c1 (stereo not drawn) the results were CYP2C9 activ inactive, Mac1 fbg inh inactive, CD11b adhes enh inactive, CYP2C19 activ inactive, CYP2C19 inh inactive and CYP2C9 inhib inactive.
Screening Cn1c(C(=O)NCC2CCCO2)cc2oc3ccccc3c21 (stereo not drawn) returned CYP2C9 activ inactive, Mac1 fbg inh inactive, CD11b adhes enh inactive, CYP2C19 activ inactive, CYP2C19 inh 72 and CYP2C9 inhib 81.
`CCOC(=O)NC(=O)CSc1nc(C)cc(C)c1C#N` gave CYP2C9 activ inactive, Mac1 fbg inh inactive, CD11b adhes enh inactive, CYP2C19 activ inactive, CYP2C19 inh 57.8 and CYP2C9 inhib inactive.
For CCCC(=O)Nc1ccccc1N1CCN(C(=O)C(C)C)CC1 the results were CYP2C9 activ inactive, Mac1 fbg inh inactive, CD11b adhes enh inactive, CYP2C19 activ inactive, CYP2C19 inh inactive and CYP2C9 inhib inactive.
Screening CSCCC1NC2(C(=O)Nc3c2ccc(Cl)c3C)[C@@H]2C(=O)N(C3CCCC3)C(=O)[C@H]12 (stereo partly drawn) returned CYP2C9 activ inactive, Mac1 fbg inh inactive, CD11b adhes enh inactive, CYP2C19 activ inactive, CYP2C19 inh 91.0 and CYP2C9 inhib 91.4.
COc1ccccc1C(O)(C(=O)NN(C(=O)c1ccccc1)c1ccccc1C)c1cccs1 (stereo not drawn) was read as CYP2C9 activ inactive, Mac1 fbg inh inactive, CD11b adhes enh inactive, CYP2C19 activ inactive, CYP2C19 inh inactive and CYP2C9 inhib inactive.
`COC(=O)C1C(=O)c2c([nH]c(C(=O)OC3CCCC3C)c2C)CC1C` (stereo not drawn) gave CYP2C9 activ inactive, Mac1 fbg inh inactive, CD11b adhes enh inactive, CYP2C19 activ inactive, CYP2C19 inh inactive and CYP2C9 inhib 56.
For O=C(Cc1ccc(-c2ccccc2)cc1)N1CCOCC1 the results were CYP2C9 activ inactive, Mac1 fbg inh inactive, CD11b adhes enh inactive, CYP2C19 activ inactive, CYP2C19 inh 74 and CYP2C9 inhib 65.
For CCOC(=O)c1cc(=O)n(Cc2ccccc2C)c2ccccc12 the results were CYP2C9 activ inactive, Mac1 fbg inh inactive, CD11b adhes enh inactive, CYP2C19 activ inactive, CYP2C19 inh inactive and CYP2C9 inhib inactive.
Screening Cc1onc(-c2c(Cl)cccc2Cl)c1C(=O)N1C=CC(C(F)(F)F)=NCC1 returned CYP2C9 activ inactive, Mac1 fbg inh inactive, CD11b adhes enh inactive, CYP2C19 activ inactive, CYP2C19 inh 59 and CYP2C9 inhib inactive.
CC1Oc2ccccc2OC1(O)c1ccc2ccccc2n1 (stereo not drawn) was read as Mac1 fbg inh inactive and CD11b adhes enh inactive.
Screening COc1cc2c(cc1NC(=O)COc1ccccc1OC)oc1ccccc12 returned CYP2C9 activ inactive, Mac1 fbg inh inactive, CD11b adhes enh inactive, CYP2C19 activ inactive, CYP2C19 inh inactive and CYP2C9 inhib inactive.
Screening COC(=O)c1ccc(NC(=O)CSc2nnc(CNc3ccc(F)cc3)n2C)cc1 returned CYP2C9 activ inactive, Mac1 fbg inh inactive, CD11b adhes enh inactive, CYP2C19 activ inactive, CYP2C19 inh inactive and CYP2C9 inhib inactive.
`CC(C)NC(=O)C(OC(=O)c1ccccc1)C(OC(=O)c1ccccc1)C(=O)O` (stereo not drawn) gave CYP2C9 activ inactive, CYP2C19 activ inactive, CYP2C19 inh inactive and CYP2C9 inhib inactive.
For O=C(Nc1ccccc1)N(CCCN1CCOCC1)Cc1cccs1 the results were CYP2C9 activ inactive, Mac1 fbg inh inactive, CD11b adhes enh inactive, CYP2C19 activ inactive, CYP2C19 inh inactive and CYP2C9 inhib inactive.
Screening COc1cc(NC(=O)c2ccco2)c(OC)cc1NC(=O)CSc1ncc(-c2ccc(F)cc2)[nH]1 returned CYP2C9 activ inactive, Mac1 fbg inh inactive, CD11b adhes enh inactive, CYP2C19 activ inactive, CYP2C19 inh inactive and CYP2C9 inhib inactive.
CS(=O)(=O)N1CCC(C(=O)NCc2ccc(F)cc2Cl)CC1 was read as CYP2C9 activ inactive, Mac1 fbg inh inactive, CD11b adhes enh inactive, CYP2C19 activ inactive, CYP2C19 inh inactive and CYP2C9 inhib inactive.
For Cc1ccccc1CS(=O)(=O)Cc1ccc(C(=O)NCc2ccccn2)o1 the results were CYP2C9 activ inactive, CYP2C19 activ inactive, CYP2C19 inh inactive and CYP2C9 inhib inactive.
For COc1ccc2cc(CN(CC3COCCO3)S(=O)(=O)c3ccc(Cl)cc3)c(=O)[nH]c2c1 (stereo not drawn) the results were CYP2C9 activ inactive, Mac1 fbg inh inactive, CD11b adhes enh inactive, CYP2C19 activ inactive, CYP2C19 inh inactive and CYP2C9 inhib 59.5.
CNS(=O)(=O)c1ccc(Oc2ccc(S(=O)(=O)NC)cc2)cc1 was read as CYP2C9 activ inactive, Mac1 fbg inh inactive, CD11b adhes enh inactive, CYP2C19 activ inactive, CYP2C19 inh inactive and CYP2C9 inhib inactive.
CCOC(=O)C1=C(C)N=C2SC(C)C(=O)N2C1c1cccc(F)c1 (stereo not drawn) was read as CYP2C9 activ inactive, Mac1 fbg inh inactive, CD11b adhes enh inactive, CYP2C19 activ inactive, CYP2C19 inh inactive and CYP2C9 inhib inactive.
COc1ccc(-c2cc(C(F)(F)F)n3nc(C(=O)NCc4ccco4)cc3n2)cc1OC was read as CYP2C9 activ inactive, Mac1 fbg inh inactive, CD11b adhes enh inactive, CYP2C19 activ inactive, CYP2C19 inh 76 and CYP2C9 inhib 69.
Screening Clc1ccc(CNc2nnnn2-c2ccccc2)c(Cl)c1 returned CYP2C9 activ inactive, Mac1 fbg inh inactive, CD11b adhes enh inactive, CYP2C19 activ inactive, CYP2C19 inh 98 and CYP2C9 inhib 53.
`Cn1c(/C=N/NC(=O)c2ccccc2Br)nc2ccccc21` gave CYP2C9 activ inactive, CYP2C19 activ inactive, CYP2C19 inh 69 and CYP2C9 inhib 62.
`Cc1c(C(=O)N2CCOCC2)oc2ccc(S(=O)(=O)N3CCCCCC3)cc12` gave CYP2C9 activ inactive, Mac1 fbg inh inactive, CD11b adhes enh inactive, CYP2C19 activ inactive, CYP2C19 inh inactive and CYP2C9 inhib inactive.
`Cc1nnsc1C(=O)NC1CCCCC1` gave CYP2C9 activ inactive, Mac1 fbg inh inactive, CD11b adhes enh inactive, CYP2C19 activ inactive, CYP2C19 inh inactive and CYP2C9 inhib inactive.
`O=C(OCC(=O)N1CCCc2ccccc21)c1ccc(Br)o1` gave CYP2C9 activ inactive, Mac1 fbg inh inactive, CD11b adhes enh inactive, CYP2C19 activ inactive, CYP2C19 inh 85 and CYP2C9 inhib 51.
C#CCOc1ccc(Cl)cc1/C=N/O was read as CYP2C9 activ inactive, Mac1 fbg inh inactive, CD11b adhes enh inactive, CYP2C19 activ inactive, CYP2C19 inh 51 and CYP2C9 inhib inactive.
Screening C/C(=N\N1CCN(C2c3ccccc3-c3ccccc32)CC1)c1ccncc1 returned CYP2C9 activ inactive, Mac1 fbg inh inactive, CD11b adhes enh inactive, CYP2C19 activ inactive, CYP2C19 inh 77.3 and CYP2C9 inhib 51.5.
Screening Cc1ccc(NCc2nnc(SC(C)C(=O)N/N=C/c3ccc(C)o3)n2-c2ccccc2)cc1 (stereo not drawn) returned CYP2C9 activ inactive, CYP2C19 activ inactive, CYP2C19 inh inactive and CYP2C9 inhib inactive.
